High-throughput results (PubChem)
tim23-1 inh – growth inhibitors of tim23-1 mutant yeast, primary screen, luminescence, uHTS | S. cerevisiae tim23-1 growth, BacTiter-Glo luminescence, 24 h | inhibition, % at 20 µM | hit rate 1.3% among 330,000 | AID 463212, 2010;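 active means growth inhibition of the mutant yeast at or above 50%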;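 further: temperature-sensitive mutant grown at 25 °C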
TIM10 inh – growth inhibitors of isogenic TIM10 control yeast, primary screen, counter-screen for tim10-1 yeast inhibitor project, luminescence, uHTS. hit rate 1.4% among 330,000. inhibition, % at 10 µM. S. cerevisiae TIM10 strain growth, BacTiter-Glo luminescence, 24 h. AID 463195, 2010;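 active means inhibition of 40% or more at the single tested concentration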;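 further: wild-type TIM10 isogenic control strain grown at permissive 25 °C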
tim10-1 inh – growth inhibitors of tim10-1 mutant yeast, primary screen, luminescence, uHTS | S. cerevisiae tim10-1 ts strain growth, BacTiter-Glo, 24 h | inhibition, % at 20 µM | hit rate 2.2% among 330,000 | AID 463190, 2010;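 active means inhibition of at least 40%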;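 further: mutant grown at 25 °C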
PfHsp90 set2 – growth inhibition of PfHsp90-expressing yeast, primary screen, antimalarial PfHsp90 inhibitor project, S. cerevisiae, BacTiter-Glo luminescence, single point, set 2 | inhibition, % at 9.4 µM | hit rate 0.32% among 310,000 | BacTiter-Glo ATP, 48 h; yeast lacking PDR1 and PDR3 efflux regulators | AID 504621, 2011;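 active means every replicate shows inhibition above about 80%, whatever the replicate mean, limit read from the data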
NALP3 yeast inh – NALP3 inflammasome inhibitors in reconstituted yeast, primary screen, luminescence, uHTS | inhibition, % at 10 µM | Yeast reconstituted NLRP3/ASC/caspase-1, beta-gal luminescence, 24 h | hit rate 0.39% among 330,000;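 active means inhibition of 50% or more; inactive means inhibition below 50%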
SKKanGAS inh – S. pyogenes SKKanGAS growth inhibitors in kanamycin, primary screen, streptokinase expression inhibitor project, SKKanGAS strain, BacTiter-Glo luminescence; 6 h; inhibition, % at 7.5 µM; hit rate 1.3% among 300,000;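 active means mean replicate score, as percent of positive control median, at least 50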;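 further: strain carries kanamycin resistance gene driven by streptokinase promoter and grows in 40 µg/ml kanamycin; loss of luminescence reflects streptokinase promoter inhibition or plain growth inhibition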
NALP3 yeast conf – NALP3 inhibitors retested in yeast, confirmation, luminescence, single concentration | shares compounds with NALP3 yeast inh | yeast expressing human NALP3 | inhibition, % at 10 µM | hit rate 81% among 1,300; in the data active means inhibition above about 48%
Casp1-ASC yeast – CASP1-PYCARD signaling inhibition in yeast, confirmatory test, counterassay for NLRP3 inhibitor program, one-dose; hit rate 66% among 1,000; yeast expressing Caspase-1-ASC, luminescence counter screen; shares compounds with NALP3 yeast inh; inhibition, % at 10 µM
NALP3 retest – NALP3 inhibitors in yeast, repeat test, confirmation, luminescence, single concentration, retest. shares compounds with NALP3 yeast inh. yeast expressing human NALP3, luminescence read-out. inhibition, % at 10 µM. hit rate 53% among 1,000. AID 488794, 2010
Each line names hits and unclear results; the compound was inactive in the other large screens (follow-up assays come after a bar, where shown). A selection: hits, their analogues and other compounds. The true share with any hit is near 4.6%. Unless noted, no stated cut-off is given here; in the data, active means inhibition above about 50%; inactive means the rest.

CN(CC(=O)Nc1ccc(C#N)cc1)Cc1ccc(Cl)cc1Cl	NALP3 yeast inh 65.2 | NALP3 yeast conf 58.6 | Casp1-ASC yeast 58.9 | NALP3 retest inactive
CC(=O)/C(=N\Nc1ccccc1Cl)Sc1nnc(-c2ccccc2)n1-c1ccccc1	none
N#Cc1c(NC(=O)C2CC(Cl)=CCC2C(=O)O)sc2c1CCCC2 (centres undefined)	none
NCCc1nnc(SCc2ccc(F)cc2)o1	NALP3 yeast inh 58.9 | NALP3 yeast conf 73.8 | Casp1-ASC yeast 57.5 | NALP3 retest 61.2
COc1ccc(C(=O)NNC(=S)NC(=O)c2ccc(F)cc2)cc1Br	NALP3 yeast inh 62.2, SKKanGAS inh 102.9 (no result: PfHsp90 set2) | NALP3 yeast conf 71.3 | Casp1-ASC yeast 60.2 | NALP3 retest 59.5
CCOC1(OCC)N=C(N)C2(C#N)C(c3cccc(C)c3)C12C#N (centres undefined)	none
Cc1cccc(OCCCSc2nc3ccc(C)cc3[nH]2)c1	NALP3 yeast inh 50.5 | NALP3 yeast conf 52.6 | Casp1-ASC yeast 53.5 | NALP3 retest inactive
CCN1CCN(c2ccc(Cl)cc2NC(=O)c2ccc(-n3nc(C)cc3C)cc2)CC1	NALP3 yeast inh 51.3 (no result: SKKanGAS inh) | NALP3 yeast conf inactive | Casp1-ASC yeast inactive | NALP3 retest inactive
Cc1ccc(Sc2cc(C)nc(-c3ccccn3)n2)cc1	NALP3 yeast inh 51.1, SKKanGAS inh 84.7 | NALP3 yeast conf inactive | Casp1-ASC yeast 65.3 | NALP3 retest inactive
CC(C)Nc1ncnc2c1cnn2-c1ccccc1	NALP3 yeast inh 58.2 | NALP3 yeast conf 65.2 | Casp1-ASC yeast inactive | NALP3 retest inactive
O=C(c1nc2ccccc2s1)N1CCSCC1	none
CCn1c(COc2ccc(OC)cc2)nnc1SCc1nc2ccccc2c(=O)[nH]1	none (no result: PfHsp90 set2)
Nc1c2c(=O)oc(-c3ccccc3)cc2nn1-c1ccccc1	NALP3 yeast inh 50.8 | NALP3 yeast conf 68.5 | Casp1-ASC yeast 54.4 | NALP3 retest inactive
O=C(Nc1ccc(Cl)cc1)Nc1ccc(Cl)c(Cl)c1	NALP3 yeast inh 71.7 (no result: PfHsp90 set2, SKKanGAS inh) | NALP3 yeast conf 72.1 | Casp1-ASC yeast inactive | NALP3 retest inactive
CC(=O)NC1=NC(=O)/C(=C/c2cc(C)n(-c3cccc(C(=O)O)c3)c2C)S1	none
C=CCNc1nc(Cl)nc(Nc2ccc(OCC)cc2)n1	NALP3 yeast inh 52.5 | NALP3 yeast conf inactive | Casp1-ASC yeast inactive | NALP3 retest inactive
C/C(=N\Nc1cc(N2CCOCC2)nc(C)n1)c1ccc(F)cc1	none
Cc1cc(C)cc(NC(=O)N2CCc3ccccc3C2)c1	NALP3 yeast inh 53.2 | NALP3 yeast conf 63.8 | Casp1-ASC yeast inactive | NALP3 retest inactive
Cc1ccc(NN2C(=O)C=C(c3ccccc3)C2=O)cc1	NALP3 yeast inh 82.7 (no result: PfHsp90 set2) | NALP3 yeast conf 71.8 | Casp1-ASC yeast 95.8 | NALP3 retest 62.0
CC1(C)CC(c2nc(-c3ccc([N+](=O)[O-])cc3)cs2)CCO1 (centres undefined)	none | NALP3 yeast conf inactive
COc1ccc2c(c1OC)C(=O)N1N=C(c3ccc(-c4ccccc4)cc3)CC21 (centres undefined)	none
O=S1(=O)c2ccccc2N=NN1Cc1ccc(Cl)c(Cl)c1	none (no result: PfHsp90 set2)
N#Cc1nc(COc2ccccc2)oc1N1CCCC1	NALP3 yeast inh 74.6 | NALP3 yeast conf 48.6 | Casp1-ASC yeast 79.3 | NALP3 retest 63.5
O=C1Nc2ccccc2S/C1=C/c1cccs1	NALP3 yeast inh 64.6 | NALP3 yeast conf inactive
C/C(=N/NS(=O)(=O)c1ccc(Cl)cc1)c1ccncc1	none
O=C1CCN(Cc2ccccc2)C=C1c1ccc(Cl)cc1	none (no result: SKKanGAS inh)
COc1cccc(NC(=O)c2ccc(OC(F)(F)F)cc2)c1	NALP3 yeast inh 50.2 | NALP3 yeast conf 63.2 | Casp1-ASC yeast inactive | NALP3 retest inactive
NC(=O)NC(CC(=O)NNC(=O)c1ccccn1)c1ccccc1Cl (centres undefined)	none (no result: PfHsp90 set2, SKKanGAS inh)
CC(=O)Nc1cccc(NC(=O)CSc2nc3c(c(=O)n(C)c(=O)n3C)n2C)c1	none
